About 3,200 (1.1%) of roughly 300,000 compounds were called active. Rule as the data show it: active = inhibition above about 75%; inconclusive = no clear call, values can overlap the other calls; inactive = below that; tested in HMLE shEcad cells. The sample as a whole holds a higher share of actives than the screen did.
Test: growth suppression of cancer stem-like cells – cell-based, luminescence, primary screen (AID 2717)
Conditions: cancer stem cell-like cells viability, at 7.5 µM, hits give high values

SMILES | inhibition
CCc1ccc(-c2nn(-c3ccccc3)cc2CSC(=N)N)cc1 | 118% (active)
CCCN(CC1CC1)C(=O)COC(=O)c1ccc(C)cc1O | -16% (inactive)
COc1ccc(C)cc1S(=O)(=O)N1CCN(S(=O)(=O)c2cc(C(=O)O)ccc2C)CC1 | -3.35% (inactive)
CN(C)c1nc(Nc2ccc(Cl)c(Cl)c2)nc(N(C)C)n1 | -14.7% (inactive)
CC(NC(=O)COC(=O)Cn1cc(C(F)(F)F)ccc1=O)c1ccccc1 (stereo unspecified) | -18.4% (inactive)
COc1ccc(C(=O)C(C)OC(=O)c2cccc(S(=O)(=O)Nc3c(C)n(C)n(-c4ccccc4)c3=O)c2)cc1 (stereo unspecified) | -12.3% (inactive)
Cc1ccc(C(=O)Nc2nc3ccc(Cl)cc3s2)o1 | 18.8% (inactive)
CCOC(=O)c1cnc(-n2nc(C)cc2C)nc1Nc1cccc(C(C)=O)c1 | -9.8% (inactive)
CCCCn1c(CN2CCN(CCO)CC2)nc2ccccc21 | -13.9% (inactive)
CC(=O)Nc1ccc(C(=O)/C=C/c2ccc[nH]2)cc1 | -8.94% (inactive)
Oc1ccc(Br)cc1/C=N/Nc1ccccn1 | 101% (active)
CCN1/C(=C/c2ccc3ccc(C)cc3[n+]2CC)Sc2ccccc21 | 17.6% (inactive)
CC(=O)Oc1ccccc1C(=O)Nc1ncc([N+](=O)[O-])s1 | 76.2% (active)
CN(c1ccccc1)S(=O)(=O)c1cc(C(=O)N2CCN(c3ncccn3)CC2)ccc1Cl | 3.3% (inactive)
O=C(Cn1cnc2c(OCc3ccccc3)ncnc21)NCCCn1ccnc1 | -10.9% (inactive)
CC(NC(=O)c1ccc(N2CCNCC2)c([N+](=O)[O-])c1)C12CC3CC(CC(C3)C1)C2 (stereo unspecified) | 86.5% (active)
COc1ccc(CNc2nc(NCc3ccc(OC)cc3)c3ncn(C4CCCC4)c3n2)cc1 | 62.8% (inactive)
O=C(COCc1cc(-c2ccc3c(c2)OCO3)on1)N1CCN(c2cccc(Cl)c2)CC1 | 36.2% (inactive)
CCc1c(C)sc(NC(=O)c2ccc(Br)o2)c1C(=O)OC | 28.8% (inactive)
CC(C)=N/N=C1/NC(=O)C(Cc2ccccc2)S1 (stereo unspecified) | -16.9% (inactive)
COc1ccc2c(c1OC)C(=O)OC2Nc1nc(-c2ccccc2)cs1 (stereo unspecified) | 126% (active)
O=C(c1cccc(Cl)c1)N1CCN(Cc2ccccc2)CC1 | -14.8% (inactive)
CSc1nc2ccc(NC(=O)c3c(F)cccc3F)cc2s1 | 4.73% (inactive)
COc1ccc(C(=O)COC(=O)C(O)c2ccccc2)c(OC)c1 (stereo unspecified) | 3.81% (inactive)
COc1ccc(-c2nn(-c3ccccc3)cc2/C=N/Nc2ccccn2)cc1OC | 10.5% (inactive)
CCN(CC)S(=O)(=O)c1ccc(N2CCOCC2)c(NC(=O)C(C)Oc2ccc(F)cc2)c1 (stereo unspecified) | -11.2% (inactive)
